These results are taken from PubChem BioAssay (Tox21).

The nature of assay [1]: qHTS assay to identify small molecule antagonists of the estrogen receptor alpha (ER-alpha) signaling pathway using the BG1 cell line in the presence of 0.1 nM 17-beta-estradiol - cell viability counter screen (AID 1259241). Further: nearly all actives have a fitted effect of over 40% in size. Further: potency means the concentration at half of the fitted maximal effect. Summed up:
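VM7Luc4E2, 4,000 cells/well, phenol red-free medium + 10% charcoal-stripped FBS; 24 hr plating; cpd + 0.1 nM E2 final, 22 hr 37C/5% CO2; CellTiter-Fluor 30 min, fluorescence.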
On the technique in general: In qHTS, concentration-response curves come from the screen itself.

Assay [2] is described as follows: qHTS assay to identify small molecule antagonists of the androgen receptor (AR) signaling pathway using the MDA cell line in the presence of 0.5 nM R1881 - cell viability counter screen (AID 1259242). Further: nearly all actives have a fitted effect of over 45% in size. Further: potency means the concentration at half of the fitted maximal effect. The method, boiled down: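 Fluorescence from CellTiter-Fluor, which reports protease activity of live cells, was read 30 min after reagent addition to MDA-kb2 cells that had been incubated 16 hr with compound and 0.5 nM R1881.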

Assay [3] concerns the target Androgen receptor (Homo sapiens) (UniProt P10275). As to the kind of experiment: qHTS assay to identify small molecule antagonists of the androgen receptor (AR) signaling pathway using the MDA cell line in the presence of 0.5 nM R1881 (AID 1259243). Further: nearly all actives have a fitted effect of over 50% in size. Further: potency means the concentration at half of the fitted maximal effect. The method, boiled down:
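Inhibition of R1881 (0.5 nM final) induced reporter signal was measured in human MDA-kb2 cells; note the MMTV promoter also responds to GR. Exposure lasted 16 hr at 37C.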

Assay [4] has as its target Estrogen receptor (Homo sapiens) (UniProt P03372). As to the kind of experiment: qHTS assay to identify small molecule antagonists of the estrogen receptor alpha (ER-alpha) signaling pathway using the BG1 cell line in the presence of 0.1 nM 17-beta-estradiol (AID 1259244). Further: nearly all actives have a fitted effect of over 50% in size. Further: potency means the concentration at half of the fitted maximal effect. Summed up: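 Quantitative high-throughput screen in VM7Luc4E2 cells: compound plus 0.1 nM E2 (final), 22 h, 37C, 5% CO2; ONE-Glo added, 30 min room temperature, luminescence measured.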

Assay [5] in a line: qHTS assay to identify small molecule HDAC inhibitors (AID 1259364). Further: top concentration of the series differs between compounds; nearly all actives have a fitted effect of over 45% in size. Summed up: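 Endogenous HDAC class I/II activity was measured in wild-type HCT-116 cells by HDAC-Glo luminescence after 2 h compound treatment.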
The nature of assay [6]: qHTS assay to identify small molecule HDAC inhibitors - cell viability counter screen (AID 1259365). Further: nearly all actives have a fitted effect of over 50% in size. Further: potency means the concentration at half of the fitted maximal effect. The method, boiled down:
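Luminescence from CellTiter-Glo, developed 30min at room temperature, reports viability of wild-type HCT-116 cells treated 2hr with compounds at 37 C and 5% CO2 after overnight plating.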

A short description of assay [7]: qHTS assay to identify small molecule agonists of the sonic hedgehog signaling (Shh) pathway - cell viability counter screen (AID 1259366). Further: nearly all actives have a fitted effect of over 50% in size. Further: potency means the concentration at half of the fitted maximal effect. Summed up: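 Cytotoxicity counter screen run in the same wells as the Shh reporter assay. NIH/3T3 cells carrying a Gli1 response element–driven luciferase were treated with DMSO-dissolved compounds for 24hr, and live-cell protease activity was measured with CellTiter-Fluor.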

Assay [8] in a line: qHTS assay to identify small molecule antagonists of the sonic hedgehog signaling (Shh) pathway - cell viability counter screen (AID 1259367). Further: nearly all actives have a fitted effect of over 55% in size. Further: potency means the concentration at half of the fitted maximal effect. Summed up:
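Seed 3T3 Gli1-Luc cells at 2,000 per well; incubate 4 hr; add compound in DMSO, then conditioned medium; incubate at 37C with 5% CO2; add CellTiter-Fluor after 23 hr; read fluorescence 1 hr later.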

The nature of assay [9]: qHTS assay to identify small molecule agonists of the sonic hedgehog signaling (Shh) pathway (AID 1259368; calls by dose curve; further: nearly all actives have a fitted effect of over 15% in size; further: potency means the concentration at half of the fitted maximal effect). Summed up: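 Luminescent signal was taken as a measure of Gli1-controlled luciferase expression in stably transfected NIH/3T3-derived cells that had been treated for 24 hr with compounds delivered in DMSO.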
A short description of assay [10]: qHTS assay to identify small molecule antagonists of the sonic hedgehog signaling (Shh) pathway (AID 1259369; calls by dose curve; further: nearly all actives have a fitted effect of over 45% in size; further: potency means the concentration at half of the fitted maximal effect). The method, boiled down:
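Screening used 3T3Gli1-Luc cells at 2,000 per well, compounds delivered in DMSO, and conditioned medium as agonist stimulus; plates incubated 24hr at 37 C and 5% CO2 before a 30min luciferase step.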

The nature of assay [11]: qHTS assay to identify small molecule agonists of the androgen receptor (AR) signaling pathway in the presence of an antagonist - cell viability counter screen (AID 1259379). Further: nearly all actives have a fitted effect of over 25% in size. Further: potency means the concentration at half of the fitted maximal effect. The method, boiled down:
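In MDA-kb2 cells (human breast carcinoma, MMTV-luciferase), compounds at 15 concentrations plus 3.0uM nilutamide; 16 hr, 37C, 0% CO2; CellTiter-Fluor fluorescence read for viability.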

A short description of assay [12]: qHTS assay to identify small molecule agonists of the estrogen receptor beta (ER-beta) signaling pathway - cell viability counter screen (AID 1259380). Further: nearly all actives have a fitted effect of over 30% in size. Further: potency means the concentration at half of the fitted maximal effect. The method, boiled down: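 Viability of ER-beta-UAS-bla HEK293T cells was determined by CellTiter-Glo luminescence following 16 hr treatment with test compounds at 37C.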
In assay [13] the target is Androgen receptor (Homo sapiens) (UniProt P10275). As to the kind of experiment: qHTS assay to identify small molecule agonists of the androgen receptor (AR) signaling pathway in the presence of an antagonist (AID 1259381; calls by dose curve; further: nearly all actives have a fitted effect of over 15% in size). The method, boiled down: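 Here, 15-concentration compound series were pin-transferred onto MDA-kb2 MMTV-luciferase cells already dosed with nilutamide (3.0uM final). After 16hr at 37C, ONE-Glo was added and luminescence read 30min later at room temperature.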

Assay [14] in a line: qHTS assay to identify small molecule antagonists of the estrogen receptor beta (ER-beta) signaling pathway - cell viability counter screen (AID 1259382). Further: nearly all actives have a fitted effect of over 55% in size. Further: potency means the concentration at half of the fitted maximal effect. Summed up: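 Tox21 10K library tested in qHTS format on ER-beta-bla HEK293T cells stimulated with 1nM E2; 16 hr treatment at 37C. Same-well CellTiter-Glo luminescence served as the cell viability measure.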
The target in assay [15] is Estrogen receptor (Homo sapiens) (UniProt P03372). As to the kind of experiment: qHTS assay to identify small molecule agonists of the estrogen receptor alpha (ER-alpha) signaling pathway in the presence of an antagonist (AID 1259383; calls by dose curve; further: top concentration of the series differs between compounds; nearly all actives have a fitted effect of over 15% in size). Summed up:
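In VM7Luc4E2 cells, 4,000 per well, compounds at 15 concentrations were co-incubated 22hr at 37C with 10.0nM final ICI-182,780. Luminescence from the stably transfected 4×ERE-luciferase reporter was recorded 30min after ONE-Glo addition.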

Assay [16] can be described thus: qHTS assay to identify small molecule agonists or antagonists of the thyroid stimulating hormone receptor (TSHR) signaling pathway - wild type cell line counter screen (AID 1259384; calls by dose curve). The method, boiled down: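 Wild-type Hek293 cells, 800/well, 18 h at 37C, then compound with Ro20-1724 for 30 min RT. cAMP by HTRF (cAMP-d2/anti-cAMP cryptate), 1 h RT, fluorescence read. 15 concentrations, triplicates.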

Assay [17] deals with Thyrotropin receptor (Homo sapiens) (UniProt P16473). As to the kind of experiment: qHTS assay to identify small molecule antagonists of the thyroid stimulating hormone receptor (TSHR) signaling pathway (AID 1259385; calls by dose curve; further: nearly all actives have a fitted effect of over 20% in size; further: potency means the concentration at half of the fitted maximal effect). The method, boiled down: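 TSHR-HEK293 cells (800/well) plated 18 h, then compounds with Ro20-1724 and TSH at 1.5 ng/mL final, 30 min at room temperature. cAMP quantified by HTRF (cAMP-d2/anti-cAMP-cryptate, 1 h); 15 concentrations in triplicate.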

Assay [18] deals with Estrogen receptor beta (Homo sapiens) (UniProt Q92731). As to the kind of experiment: qHTS assay to identify small molecule antagonists of the estrogen receptor beta (ER-beta) signaling pathway (AID 1259378; active means well fitted inhibition curve with a large enough effect in the signal ratio in the repeat runs, not every such curve was filed as active; the % refers to the signal ratio; further: potency means the concentration at half of the fitted maximal effect). The method, boiled down: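 ER-beta-UAS-bla HEK293T cells in 2% charcoal-stripped FBS medium treated with compound plus 1nM final 17-beta-estradiol for 16 hr at 37C. Beta-lactamase reporter read by FRET substrate fluorescence after 2 hours at room temperature.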

Assay [19] in a line: qHTS assay to identify small molecule phospholipidosis (PLD) inducers (AID 1259344; active means well fitted curve in the direction sought with a large enough effect; an effect the other way counts as inactive or inconclusive). Summed up:
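Quantitative HTS in HepG2: compound plus LipidTOX Red dye for 24 h, paraformaldehyde fixation with Hoechst 33342, widefield high-content imaging; amiodarone as positive and DMSO as negative control.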

Assay [20] deals with Estrogen receptor beta (Homo sapiens) (UniProt Q92731). As to the kind of experiment: qHTS assay to identify small molecule agonists of the estrogen receptor beta (ER-beta) signaling pathway (AID 1259377; active means well fitted activation curve with a large enough effect in the signal ratio in the repeat runs, not every such curve was filed as active; the % refers to the signal ratio). The method, boiled down: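 HEK293T ER-beta-UAS-bla; 2% charcoal-stripped FBS; cells pre-incubated 6 hr, compound 16 hr, 37C/5% CO2; LiveBLAzer B/G FRET substrate 2 h RT; fluorescence intensity read.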

Inconclusive results are not listed. The source made the active and inactive calls. Unless noted, the call rests on the fitted dose curve; in most records, active means well fitted curve in the direction sought with a large enough effect in the repeat runs; inconclusive means weak or mixed curves; inactive means no such curve, though single readings can be large; an effect the other way counts as inactive or inconclusive.

Chain of Estrogen receptor beta (Homo sapiens) (Q92731 whole entry, looked up): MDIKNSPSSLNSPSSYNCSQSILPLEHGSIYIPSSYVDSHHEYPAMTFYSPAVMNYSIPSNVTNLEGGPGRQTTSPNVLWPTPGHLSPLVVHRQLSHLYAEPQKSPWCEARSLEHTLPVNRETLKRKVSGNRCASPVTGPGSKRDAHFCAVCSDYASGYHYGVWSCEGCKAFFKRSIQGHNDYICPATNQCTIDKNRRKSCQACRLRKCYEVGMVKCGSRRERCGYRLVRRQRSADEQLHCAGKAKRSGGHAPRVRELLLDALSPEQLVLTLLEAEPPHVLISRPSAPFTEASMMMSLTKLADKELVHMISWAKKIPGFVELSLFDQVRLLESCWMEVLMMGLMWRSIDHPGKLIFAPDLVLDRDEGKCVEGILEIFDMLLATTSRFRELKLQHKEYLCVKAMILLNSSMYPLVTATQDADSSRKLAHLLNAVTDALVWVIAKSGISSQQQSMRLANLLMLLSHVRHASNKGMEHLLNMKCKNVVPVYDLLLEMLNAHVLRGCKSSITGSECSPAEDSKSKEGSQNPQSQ
Chain of Androgen receptor (Homo sapiens) (P10275 whole entry, looked up): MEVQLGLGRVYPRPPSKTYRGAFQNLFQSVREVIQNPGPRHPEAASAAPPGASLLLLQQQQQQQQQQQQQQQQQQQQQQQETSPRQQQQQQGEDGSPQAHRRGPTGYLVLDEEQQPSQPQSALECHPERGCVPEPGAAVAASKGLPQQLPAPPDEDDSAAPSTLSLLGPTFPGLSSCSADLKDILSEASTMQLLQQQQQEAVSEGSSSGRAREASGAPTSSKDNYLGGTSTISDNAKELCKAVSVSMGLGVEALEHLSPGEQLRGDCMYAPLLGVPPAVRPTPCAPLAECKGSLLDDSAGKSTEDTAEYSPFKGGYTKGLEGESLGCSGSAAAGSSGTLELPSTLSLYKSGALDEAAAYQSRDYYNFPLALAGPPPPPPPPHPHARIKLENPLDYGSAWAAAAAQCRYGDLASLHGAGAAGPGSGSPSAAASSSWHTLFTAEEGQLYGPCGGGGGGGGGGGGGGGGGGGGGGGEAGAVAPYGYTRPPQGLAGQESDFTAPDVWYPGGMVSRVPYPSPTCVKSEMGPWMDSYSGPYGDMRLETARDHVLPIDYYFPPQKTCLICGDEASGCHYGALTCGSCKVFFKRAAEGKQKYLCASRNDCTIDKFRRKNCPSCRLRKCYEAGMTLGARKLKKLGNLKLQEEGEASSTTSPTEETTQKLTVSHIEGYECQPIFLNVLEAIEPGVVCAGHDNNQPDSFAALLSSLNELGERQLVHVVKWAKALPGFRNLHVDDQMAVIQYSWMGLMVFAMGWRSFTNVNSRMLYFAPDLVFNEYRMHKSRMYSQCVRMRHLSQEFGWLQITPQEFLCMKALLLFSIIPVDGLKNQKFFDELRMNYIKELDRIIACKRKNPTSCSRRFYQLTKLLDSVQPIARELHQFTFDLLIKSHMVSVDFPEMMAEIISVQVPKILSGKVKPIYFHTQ
Chain of Estrogen receptor (Homo sapiens) (P03372 whole entry, looked up): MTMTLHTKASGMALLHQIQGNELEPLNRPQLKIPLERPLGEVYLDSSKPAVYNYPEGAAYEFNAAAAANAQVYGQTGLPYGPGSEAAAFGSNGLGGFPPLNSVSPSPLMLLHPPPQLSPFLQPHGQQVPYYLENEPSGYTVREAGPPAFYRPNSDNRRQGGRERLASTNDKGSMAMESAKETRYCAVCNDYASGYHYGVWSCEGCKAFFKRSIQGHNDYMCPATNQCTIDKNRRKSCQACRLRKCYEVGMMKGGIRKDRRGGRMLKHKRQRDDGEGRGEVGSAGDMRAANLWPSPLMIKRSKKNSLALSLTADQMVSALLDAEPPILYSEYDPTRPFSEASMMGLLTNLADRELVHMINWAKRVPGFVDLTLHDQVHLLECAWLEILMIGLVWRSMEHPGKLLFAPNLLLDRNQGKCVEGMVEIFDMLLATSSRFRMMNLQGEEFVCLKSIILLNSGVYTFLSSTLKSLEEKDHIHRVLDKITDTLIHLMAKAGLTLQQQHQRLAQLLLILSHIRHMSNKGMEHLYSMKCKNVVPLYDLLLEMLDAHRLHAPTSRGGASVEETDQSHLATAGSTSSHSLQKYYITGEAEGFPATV
Chain of Thyrotropin receptor (Homo sapiens) (P16473 whole entry, looked up): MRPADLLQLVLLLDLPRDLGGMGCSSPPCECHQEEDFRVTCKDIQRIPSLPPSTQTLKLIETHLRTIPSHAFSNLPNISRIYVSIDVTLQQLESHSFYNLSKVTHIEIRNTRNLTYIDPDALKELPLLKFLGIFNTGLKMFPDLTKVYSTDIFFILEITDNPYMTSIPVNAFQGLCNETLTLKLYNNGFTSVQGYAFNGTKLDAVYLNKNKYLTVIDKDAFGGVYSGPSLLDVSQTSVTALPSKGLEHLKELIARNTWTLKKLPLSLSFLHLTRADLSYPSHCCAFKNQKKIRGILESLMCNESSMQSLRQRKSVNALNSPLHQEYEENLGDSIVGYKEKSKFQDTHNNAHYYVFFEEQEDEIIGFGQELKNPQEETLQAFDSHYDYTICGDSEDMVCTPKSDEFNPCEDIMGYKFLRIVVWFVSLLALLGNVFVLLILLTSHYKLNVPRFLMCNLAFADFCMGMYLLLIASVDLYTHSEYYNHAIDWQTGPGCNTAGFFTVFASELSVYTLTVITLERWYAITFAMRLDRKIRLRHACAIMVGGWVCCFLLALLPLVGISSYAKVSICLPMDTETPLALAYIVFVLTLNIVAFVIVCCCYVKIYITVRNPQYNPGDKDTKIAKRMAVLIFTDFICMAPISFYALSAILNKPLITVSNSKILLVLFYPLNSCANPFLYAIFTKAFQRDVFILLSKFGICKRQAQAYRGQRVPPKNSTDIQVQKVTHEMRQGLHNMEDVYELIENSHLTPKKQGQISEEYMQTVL

`COC(=O)c1cc(Cl)ccc1OC`: the Potency entry in assay [1], in assay [2], in assay [3], in assay [4], in assay [5] and in [6] was “inactive” each time. In addition, the Potency result in assay [7], in [8], in assay [9], in assay [10], in [11] and in assay [12] was “inactive” in each case. The Potency result in assay [13], in assay [14], in assay [15] and in assay [17] was “inactive” in each case. The outcome in assay [16] was inactive.

As to `C=CC(=O)OCC(CO)(COCC(COC(=O)C=C)(COC(=O)C=C)COC(=O)C=C)COC(=O)C=C`, the Potency in assay [1] was 15.2 µM (active); in assay [2], 3.03 µM (active); in assay [3], 2.4 µM (active); in assay [4], 17 µM (active); in assay [7], 1.07 µM (active); in assay [8], 3.03 µM (active). Besides, the Potency in [9] was 957 nM (active); in [10], 0.48 µM (active); in assay [18], 4.8 µM (active); in [11], 5.38 µM (active); in [12] it was 9.57 µM (active); in assay [14], 7.6 µM (active). Also, the Potency result in assay [5], in assay [13], in assay [15] and in assay [17] was “inactive” throughout. In [16], the molecule was classed as inactive.

Turning to `CCCCN1CCCC[C@H]1C(=O)Nc1c(C)cccc1C`, the Potency entry in [1], in assay [2], in assay [3], in [4], in assay [19] and in assay [5] was “inactive” each time. The Potency entry in assay [6], in assay [7], in assay [8], in [9], in assay [10] and in [20] was “inactive” throughout. The Potency entry in [11], in assay [12], in assay [13], in assay [14], in assay [15] and in assay [17] was “inactive” throughout. The result in assay [16] was inactive.

In the case of `Cc1nc(-c2ccc3c(c2)CCN(CCC2CCC(NC(=O)/C=C/c4ccc(F)cc4)CC2)CC3)no1` (centres undefined), the Potency result in assay [1], in [2], in assay [3], in [4], in assay [5] and in assay [7] was “inactive” throughout. In addition, the Potency result in assay [8], in assay [9], in [10], in [11], in [12] and in assay [13] was “inactive” throughout. The Potency entry in [14], in assay [15] and in assay [17] was “inactive” throughout. Further, the outcome in assay [16] was inactive.

`CC1(C)CCC(C)(C)c2cc(C(=O)Nc3ccc(C(=O)O)cc3)ccc21`: the Potency entry in [1], in assay [2], in assay [3], in assay [4], in assay [5] and in assay [9] was “inactive” each time. Moreover, the Potency entry in assay [20], in assay [11], in assay [13], in [14] and in assay [15] was “inactive” each time. The Potency in assay [18] is 43.3 µM (active). Also, the molecule was classed as inactive in assay [16].

`N=C1C=CC(=C(c2ccc(N)cc2)c2ccc(N)cc2)C=C1`: the Potency in assay [1] is 30.6 µM (active); in [2] it was 9.69 µM (active); in assay [3], 3.06 µM (active); in assay [4], 7.7 µM (active); in [6], 24.3 µM (active); in assay [7], 21.7 µM (active). Moreover, the Potency in [8] is 19.3 µM (active); in [10] it was 12.2 µM (active); in assay [11], 12.2 µM (active); in assay [12], 7.7 µM (active). The Potency entry in [9], in [13], in assay [14] and in assay [15] was “inactive” throughout.

Take `CC[C@@]1(O)C(=O)OCc2c1cc1n(c2=O)Cc2c-1nc1ccccc1c2/C=N/OC(C)(C)C`: the Potency entry in assay [1], in assay [2], in assay [5], in [6], in assay [8] and in assay [9] was “inactive” throughout. In addition, the Potency result in [13], in [14] and in assay [15] was “inactive” in each case. Further, the figures for the Potency in assay [3], in assay [4] and in [17] were 0.133 µM (active), 0.188 µM (active) and 11.9 µM (active), respectively. In addition, in assay [16], the result was inactive.
